Compounds without any hit were thinned out: in the full panel of roughly 83,000, 20% have a hit.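 48-hour exposure, single concentration, 96-well plates; percent growth endpoint where 0 means no net growth. Active: below 10.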 Calls of active or inactive are those of the source.
Assays:
Test in all cases: NCI-60 one-dose screen, 48 h (100 = growth as untreated, 0 = no growth, -100 = all killed)
Conditions in all cases: 10 µM
[1] = system: DU-145 prostate
[2] = system: MALME-3M melanoma
[3] = system: MDA-MB-231 breast
[4] = system: RXF 393 renal
[5] = system: SF-268 CNS
[6] = system: SF-295 CNS
[7] = system: SF-539 CNS
[8] = system: UACC-257 melanoma
[9] = system: M14 melanoma

Measured: growth

COc1ccc2[nH]c(O)c(N=NC(=O)COc3ccc(NC(=O)Nc4ccc(Cl)c(Cl)c4)cc3)c2c1
active: [1] -60.3% | [2] -79.6% | [3] -89.7% | [4] -87.5% | [6] -45.5% | [7] -97.5% | [9] -42.2%
inactive: [5] 64.1% | [8] 11.3%

O=C(CS(=O)(=O)c1oc(-c2ccc(Cl)cc2)nc1S(=O)(=O)c1ccccc1)N1CCCC1
active: [1] -100% | [2] -99.2% | [3] -88.3% | [4] -97.8% | [7] -78.6% | [8] -77.8% | [9] -31.5%
inactive: [5] 74.5% | [6] 80.8%

COc1cccc(-c2nn(-c3ccccc3)cc2-c2ccnc(NCCCNC(=O)Nc3ccc(F)cc3)c2)c1
active: [2] -24.7% | [3] -1.32% | [4] 0.912% | [6] -40.5% | [7] -29.9% | [8] -11.9% | [9] -21%
inactive: [1] 54.1% | [5] 26.1%

c1ccc(C(=C(c2ccc(OCCN3CCCCC3)cc2)c2ccc(OCCN3CCCCC3)cc2)C2CCCC2)cc1
active: [1] -45.2% | [2] -95.2% | [3] -94.4% | [5] -61% | [6] -63.8% | [7] -96.4% | [8] -34.2% | [9] -44.4%
inactive: [4] 29.1%

C=C(C)[C@@H]1CC[C@]2(COP(=O)(OCC)OCC)CC[C@]3(C)[C@H](CC[C@@H]4[C@@](C)(CCCN)[C@H](C(=C)C)CC[C@]43C)[C@@H]12
inactive: [1] 38% | [2] 15.7% | [3] 21.9% | [5] 42% | [6] 24.7% | [7] 19% | [8] 20.5% | [9] 18.2%
active: [4] 6.32%

O=C(c1ccc(-n2c(=O)[nH]c3ccccc3c2=O)cc1)N1CCOCC1
inactive: [1] 105% | [2] 97.5% | [3] 95.5% | [4] 127% | [5] 88.1% | [6] 102% | [7] 93.8% | [8] 127% | [9] 99.3%

Cc1ccc(NC(=O)NCn2c(=O)[nH]c3ccccc3c2=O)cc1
inactive: [1] 89% | [2] 79.3% | [3] 40.7% | [4] 30.3% | [5] 64.3% | [6] 95% | [7] 58.2% | [8] 94.5% | [9] 79.2%

CNC(=O)c1cc(-c2ccc(NC(=O)Nc3ccc(C)cc3)cc2)nc2cccnc12
inactive: [1] 109% | [2] 109% | [3] 93.3% | [4] 100% | [5] 104% | [6] 95.6% | [7] 99% | [8] 123% | [9] 116%

CC(C)NC(=O)c1cc(-c2ccc(NC(=O)Nc3ccc(N4CCN(C)CC4)c(C(F)(F)F)c3)cc2)nc2cccnc12
active: [1] -88.7% | [2] -96.3% | [3] -91.6% | [4] -89.8% | [5] -42.9% | [6] -96.5% | [7] -100% | [8] -88.6% | [9] -86.6%

C=C(C)[C@@H]1CC[C@]2(C(=O)OC)CC[C@]3(C)[C@H](CC[C@@H]4[C@@]5(C)CC[C@H](N)C(C)(C)[C@@H]5CC[C@]43C)[C@@H]12
active: [1] -87.9% | [2] -97.7% | [3] -97.8% | [4] -96% | [5] -65.3% | [6] -94.1% | [7] -99.8% | [8] -70% | [9] -74%

COc1ccc(-c2nc(S(=O)(=O)c3ccccc3)c(S(C)(=O)=O)o2)cc1
inactive: [5] 61.8% | [6] 87.3%
active: [1] -92.8% | [2] -92.7% | [3] -76.2% | [4] -90.8% | [7] -95.9% | [8] -38.6% | [9] -24%

CN1CCN(c2ccc(Nc3nc(NCCCNC(=O)C4CCCCC4)c4sccc4n3)cc2)CC1
inactive: [1] 67.5% | [3] 39% | [5] 62.2% | [6] 38.4%
active: [2] -97.1% | [4] -36% | [7] -77.9% | [8] -30.7% | [9] -8.5%

CCCS(=O)(=O)c1oc(-c2ccc(F)cc2)nc1S(=O)(=O)c1ccc(F)cc1
inactive: [5] 52.2% | [6] 78.2%
active: [1] -85.8% | [2] -98.8% | [3] -91.9% | [4] -97.5% | [7] -94.2% | [8] -30.9% | [9] -37.5%

COC1CC(Cn2cc(COc3ccc4ccc(=O)oc4c3)nn2)C(OCc2ccccc2)C(OCc2ccccc2)C1OCc1ccccc1 (stereo unspecified)
inactive: [1] 101% | [2] 106% | [3] 99.7% | [4] 80.1% | [5] 122% | [6] 102% | [7] 102% | [8] 110% | [9] 102%

COc1ccccc1NCc1ccc(CO)n1-c1ccc(C)cc1
inactive: [1] 111% | [2] 98.4% | [3] 91.2% | [4] 107% | [5] 94.7% | [6] 100% | [7] 94.7% | [8] 109% | [9] 101%

COc1cccc(C(N)=Nc2ccc(OCCCCCCn3cncn3)cc2)c1
active: [7] -31.3% | [9] 9.26%
inactive: [1] 33% | [2] 43.4% | [3] 13.6% | [5] 68.9% | [8] 56%

CC1(C)CC[C@]23CC[C@]4(C)[C@H](CC[C@@H]5[C@@]6(C)CC[C@H](N)C(C)(C)[C@@H]6CC[C@]54C)[C@H]2[C@H]1OC3=O
active: [1] -79.8% | [2] -95.9% | [3] -96.3% | [4] -95.6% | [5] -38.6% | [6] -94.5% | [7] -99.3% | [8] -90.8% | [9] -77.6%

Cc1ccc(S(=O)(=O)c2nc(-c3ccccc3)oc2S(=O)(=O)CC(=O)N2CCCC2)cc1
inactive: [6] 70.3%
active: [1] -98.5% | [2] -94.9% | [3] -94.8% | [4] -93.8% | [5] -0.601% | [7] -100% | [8] -92.2% | [9] -48.3%

CC(=C(c1ccc(OCCN2CCCCC2)cc1)c1ccc(OCCN2CCCCC2)cc1)c1ccccc1
active: [2] -99.9% | [3] 4.97% | [4] -66.2% | [6] -57.2% | [7] -93.3% | [8] -78.9% | [9] -47.2%
inactive: [1] 62.5% | [5] 34.5%

CC(=O)Nc1nc(-c2ccc(N3CCN(C)CC3)c(NS(=O)(=O)c3ccc(C(F)(F)F)cc3)c2)cs1
active: [4] -47% | [7] -86.4% | [9] -3.51%
inactive: [1] 23.3% | [2] 38.1% | [3] 24.2% | [5] 41.1% | [6] 46% | [8] 49.5%

CC1(C)CC[C@]2(C(=O)N3CCOCC3)CC[C@]3(C)C(=CC[C@@H]4[C@@]5(C)CC[C@H](NCO)C(C)(C)[C@@H]5CC[C@]43C)[C@H]2C1
active: [1] -89.4% | [2] -96.6% | [3] -97.6% | [4] -95% | [5] -76.5% | [6] -87.2% | [7] -96.8% | [8] -93.9% | [9] -84.6%

C=CC(=O)Nc1nc(-c2cccc(NS(=O)(=O)c3cccc4c(N(C)C)cccc34)c2)cs1
inactive: [6] 37.8%
active: [1] 3.39% | [2] -76.1% | [3] -63.8% | [4] -98.7% | [5] 0.14% | [7] -100% | [8] -29.3% | [9] -78.7%

CC(C)C(=O)Nc1ccc(C(=O)NC(=S)Nc2ccc(C(=O)O)cc2)cc1
inactive: [1] 110% | [2] 97% | [3] 104% | [4] 111% | [5] 93.9% | [6] 95.3% | [7] 95.3% | [8] 128% | [9] 105%

O=S(=O)(c1ccc(Cl)cc1)c1nc(-c2ccccc2)oc1S(=O)(=O)c1ccc(Cl)cc1
inactive: [1] 97.2% | [2] 91.8% | [3] 76.9% | [5] 97.7% | [6] 92.9% | [7] 84.8% | [8] 85.5% | [9] 90.8%
active: [4] 7.97%

O=c1[nH][nH]c(Nc2ccccc2)c1N=Nc1ccc(F)cc1
inactive: [1] 102% | [2] 116% | [3] 86.6% | [4] 83.1% | [5] 81.5% | [6] 111% | [7] 92.8% | [8] 127% | [9] 107%

CC1(C)CC[C@]2(C(=O)Nc3ccccc3)CC[C@]3(C)C(=CC[C@@H]4[C@@]5(C)CC[C@H](N)C(C)(C)[C@@H]5CC[C@]43C)[C@H]2C1
inactive: [1] 26.6% | [2] 83.7% | [3] 71.7% | [4] 59.8% | [5] 119% | [6] 52.7% | [7] 87.8% | [8] 103% | [9] 82.4%

CN1CCN(c2ccc(Nc3nc(NCCCNC(=O)c4ccc(Cl)cc4)c4sccc4n3)cc2)CC1
inactive: [1] 84.2% | [2] 72.6% | [3] 61.1% | [4] 37.6% | [5] 77% | [6] 98% | [7] 18.7% | [8] 71.9% | [9] 68.6%

CN1CCN(c2ccc(Nc3nc(N4CCN(S(=O)(=O)c5ccc(F)cc5)CC4)c4sccc4n3)cc2)CC1
active: [1] -84% | [2] -97.9% | [3] -94.6% | [4] -89.1% | [5] -72.3% | [6] -88.5% | [7] -100% | [8] -86.1% | [9] -56.9%

COc1ccc2[nH]c(O)c(N=NC(=O)COc3ccc(NC(=O)Nc4ccc(Cl)cc4)cc3)c2c1
active: [2] -14.4% | [3] -69.9% | [5] -10.3% | [7] -39% | [9] -27.2%
inactive: [1] 18.5% | [4] 44.1% | [6] 14% | [8] 51.8%

CC(=O)c1ccc(NC(=O)NCn2c(=O)[nH]c3ccccc3c2=O)cc1
inactive: [1] 104% | [2] 93.2% | [3] 95.1% | [4] 97.4% | [5] 128% | [6] 92.7% | [7] 90.6% | [8] 98.6% | [9] 110%

CNC(=O)c1cccc(N2CCc3c2ccc(NC(=O)Nc2ccc(N4CCN(C)CC4)c(C(F)(F)F)c2)c3F)c1
active: [1] -76.2% | [2] -96.3% | [3] -94.8% | [4] -85.3% | [5] -62.7% | [6] -97.2% | [7] -100% | [8] -35% | [9] -93.3%

CCN1CCN(c2ccc(NC(=O)Nc3ccc(-c4cc(C(=O)NC)c5ncccc5n4)cc3)cc2C(F)(F)F)CC1
active: [1] -100% | [2] -100% | [3] -100% | [4] -94.4% | [5] -77.5% | [6] -99% | [7] -100% | [8] -96.7% | [9] -100%

From PubChem BioAssay (NCI)
